KB-3-1 cytotox = kills parental KB-3-1 adenocarcinoma cells; Potency, µM (highest dose often 46.1 µM), hits mostly cytotoxic; KB-3-1 viability, CellTiter-Glo ATP luminescence, 72 h; AID 1347075; hit rate 1.4% among 400,000; further: nearly all actives have a fitted effect of over 60% in size
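Cytotoxicity measured as CellTiter-Glo luminescence after 72 h at 37 C. Compound titrations were pinned onto drug-naive KB-3-1 parental adenocarcinoma cells grown in DMEM with 10% FBS, and normalized data fitted to concentration-response curves.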
KB-V1 cytotox = kills drug-selected multidrug resistant KB-V1 cells | KB-V1 MDR cells viability, CellTiter-Glo, 72 h | Potency, µM (doses to about 46.1 µM), actives largely listed as cytotoxic | hit rate 3.4% among 400,000 | AID 1347076; further: nearly all actives have a fitted effect of over 60% in size
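Readout: CellTiter-Glo luminescence, 10 min after addition. Cells: KB-V1 MDR subline, 72 h at 37 degrees C with compound. Analysis: corrected, normalized data fitted to concentration-effect curves.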
SW480 rereplic = induces DNA re-replication in SW480 colon adenocarcinoma cells; hit rate 1.8% among 340,000; Potency, µM (titrated, usually from 46.1 µM), actives largely listed as activators; SW480 DNA re-replication, Hoechst DNA content imaging, 48 h; further: nearly all actives have a fitted effect of over 55% in size
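Hoechst fluorescence of nuclei (405 nm excitation, 500-530 nm emission) measured by plate-scanning imager after 48 hr compound exposure at 37 C; re-replication scored as increased number of nuclei with elevated intensity.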
PINK1 modulator = PINK1 expression modulation. PINK1 immunofluorescence, high-content cytometry, 24 h. Potency, µM (doses to about 76.6 µM), hits mostly activators. hit rate 0.2% among 410,000; active means well fitted activation curve with a large enough effect; inconclusive means small, poorly fitted or top-dose-only effect; cell line not stated here; further: nearly all actives have a fitted effect of over 65% in size
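Decision-based qHTS: stable cells, 24 h exposure to five compound concentrations, CCCP as control. Fixed cells stained for PINK1 plus nuclear, mitochondrial and cell markers, cytometer read.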
MCF10A rereplic = DNA re-replication induction in MCF 10a cells; MCF 10A DNA re-replication, Hoechst nuclear intensity, 48 h; Potency, µM (highest dose often 46.1 µM), usual class: activators; hit rate 2.9% among 350,000; further: nearly all actives have a fitted effect of over 50% in size
Of the large screens only hits and unclear results are named; the others gave an inactive call. An excerpt weighted towards active compounds, which were near 6.7% of everything screened. Unless noted, the call rests on the fitted dose curve; in most records, active means well fitted curve in the direction sought with a large enough effect; inconclusive means small, poorly fitted or top-dose-only effect, or another doubt; inactive means no such curve, though single readings can be large; an effect the other way counts as inactive or inconclusive.

CC1CCN2c3cc(Cl)ccc3CC3(C(=O)OC(C)(C)OC3=O)C2C1 (configuration not stated)	none (no result: SW480 rereplic, MCF10A rereplic)
CCOc1ccc(Cl)cc1S(=O)(=O)n1cnc2ccccc21	KB-3-1 cytotox inconclusive, KB-V1 cytotox 4.5µM, MCF10A rereplic 7.9µM
COc1ccc(CC(=O)c2ccc(OC)c(OC)c2C)cc1OC	KB-3-1 cytotox 6.5µM, KB-V1 cytotox 2.3µM, SW480 rereplic inconclusive
Cc1ccc(CNC(=O)C2(C)CCN2C(=O)Cc2ccc(C(C)(C)C)cc2)cc1 (configuration not stated)	none (no result: SW480 rereplic, MCF10A rereplic)
CC(=O)Nc1ccc(NC(=O)C2CC(=O)N(Cc3ccccc3)C2)cc1 (configuration not stated)	none
CC(C)C(C(=O)NCc1ccco1)N(C(=O)CNS(=O)(=O)c1ccccc1)C1CCCC1 (configuration not stated)	none
COc1cccc(CNC(=O)CN2C(=O)CSc3c2c(C)nn3-c2ccccc2)c1OC	none (no result: SW480 rereplic, MCF10A rereplic)
Cc1ccc(C)c(N2CCN(C(=O)Cn3ncc4ccsc4c3=O)CC2)c1	KB-3-1 cytotox 16µM, KB-V1 cytotox 4.1µM (no result: SW480 rereplic, MCF10A rereplic)
Cc1cccc(-c2noc(-c3ccc(N4CCCC4)c([N+](=O)[O-])c3)n2)c1	none (no result: SW480 rereplic, MCF10A rereplic)
O=C1C=C(Nc2ccccc2C(=O)O)c2ccccc2C1=O	none
CCN(CC)C(=O)C1=C(C)N(CCCN2CCCC2=O)C(=O)C(CC(=O)NCc2cccs2)C1 (configuration not stated)	none (no result: SW480 rereplic, MCF10A rereplic)
CC(C)(C)n1nc(-c2ccc(Cl)cc2)c2c(N)ncnc21	KB-3-1 cytotox inconclusive, KB-V1 cytotox 20.6µM, MCF10A rereplic inconclusive
COc1ccc2[nH]c(=O)c(CN(C(=O)NC3CCCCC3)C3CCCC3)cc2c1	KB-V1 cytotox 15µM, MCF10A rereplic inconclusive
COc1ccc(-c2cc(CNC(=O)CN(C)Cc3ccccc3)on2)cc1	KB-V1 cytotox 2.6µM
CN(C)c1ccc(CNC(=O)CCn2c(=O)c3cccn3c3ccc(F)cc32)cc1	none (no result: KB-3-1 cytotox, KB-V1 cytotox, SW480 rereplic, MCF10A rereplic)
Cc1cc(N2CCN(Cc3cn(C)nc3-c3ccccc3F)CC2)cc(C)n1	KB-3-1 cytotox 6.5µM, SW480 rereplic 7.3µM, MCF10A rereplic 16µM
COc1ccc(C(=O)/C=C/C(=O)N(CC(=O)NC2CCCCC2)Cc2ccccc2OC)c(O)c1	KB-3-1 cytotox inconclusive, KB-V1 cytotox 15µM, SW480 rereplic 3.3µM, MCF10A rereplic inconclusive
COc1ccc(NC(=O)C2=C(C)Nc3ncnn3C2c2sccc2C)cc1 (configuration not stated)	none (no result: SW480 rereplic, MCF10A rereplic)
CCN1C(=O)c2cccc3c(S(=O)(=O)N4CCC(C)CC4)ccc1c23	KB-3-1 cytotox inconclusive, KB-V1 cytotox 2.1µM, SW480 rereplic inconclusive, MCF10A rereplic 10µM
COc1ccc(NC(=O)CC2C(=O)N(c3cccc(OC)c3)C(=O)N2CCc2cccs2)cc1 (configuration not stated)	none (no result: SW480 rereplic, MCF10A rereplic)
Cc1ccc(C)c(Cn2c(=O)n(CCCC(=O)NCc3ccco3)c(=O)c3ccccc32)c1	KB-3-1 cytotox inconclusive
COc1ccc(CNC(=O)c2cccc(C)c2[N+](=O)[O-])cc1	KB-V1 cytotox 23µM
Cc1cc(-c2ccc(C(C)C)c(S(=O)(=O)N3CCN(c4ccccn4)CC3)c2)on1	KB-3-1 cytotox inconclusive, KB-V1 cytotox inconclusive, SW480 rereplic inconclusive, MCF10A rereplic 4.1µM
Cc1cc(S(=O)(=O)NCc2ccccc2)ccc1OCC(=O)Nc1cccc([N+](=O)[O-])c1	KB-V1 cytotox 13µM, MCF10A rereplic inconclusive
O=C(Cc1c[nH]c2ccccc12)N1CCC(n2c(C3CCCO3)nc3cc(C(F)(F)F)ccc32)CC1 (configuration not stated)	none (no result: KB-3-1 cytotox, KB-V1 cytotox, SW480 rereplic, MCF10A rereplic)
Cc1c(-c2ccccc2)sc2nc[nH]c(=S)c12	KB-3-1 cytotox inconclusive, KB-V1 cytotox 11.6µM
CC(C)COC(=O)C1C(=O)CC(C)(O)C(C(=O)OCC(C)C)C1c1cccnc1 (configuration not stated)	KB-V1 cytotox 16.4µM
O=C(NCc1ccccc1)c1ccc2c(=O)[nH]c3c(C(=O)NCC4CCCO4)sc(=S)n3c2c1 (configuration not stated)	KB-3-1 cytotox inconclusive
O=C(COc1ccc2c(c1)CCC2)N1CCc2ccccc21	SW480 rereplic inconclusive, PINK1 modulator inconclusive, MCF10A rereplic 26µM
COCC(=O)Nc1cc(C(=O)N2CCN(C)C(c3ccccc3)C2)c2c(c1)nc(-c1ccncc1)n2C (configuration not stated)	none (no result: KB-3-1 cytotox, KB-V1 cytotox, SW480 rereplic, MCF10A rereplic)
Cc1ccc(C(=O)NCC(=O)OCc2cc(=O)n3nc(C4CCCCC4)sc3n2)cc1	none (no result: SW480 rereplic, MCF10A rereplic)
Cc1c(C(=O)Nc2cccc(C(F)(F)F)c2)sc2nc3n(c(=O)c12)CCCC3	none (no result: SW480 rereplic, MCF10A rereplic)
